The record followed here is PubChem BioAssay (EPA / NIEHS).

Read-out in experiment [1]: Interleukin-1 alpha (IL1a), IL1A (gene 3552)
Briefly: BSK_LPS_IL1a: BioMAP Diversity Plus: LPS Assay for Interleukin-1 alpha (IL1a) Biomarker Activity (AID 2283080). The settings on record: primary human HUVEC with PBMC; actives raise or lower the signal. An outline of the steps: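 ELISA read-out of IL-1 alpha from a human primary vascular co-culture (endothelium plus PBMC) under LPS, sampled 24 hours post-dosing. Activity was fitted in both directions relative to DMSO controls.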

Read-out in experiment [2]: Monocyte Chemoattractant Protein-1 (MCP1), CCL2 (gene 6347)
Nature of the experiment: BSK_LPS_MCP1: BioMAP Diversity Plus: LPS Assay for Monocyte Chemoattractant Protein-1 (MCP1) Biomarker Activity (AID 2283081). The settings on record: primary human HUVEC with PBMC; actives raise or lower the signal. An outline of the steps:
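Human endothelial–PBMC co-cultures were dosed with chemical, then LPS-driven MCP-1 levels were quantified by ELISA at 24 h. Activity in either direction was fitted versus DMSO negative control.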

A short description of experiment [3]: BSK_LPS_PGE2: BioMAP Diversity Plus: LPS Assay for Prostaglandin E2 (PGE2) Biomarker Activity (AID 2283082). The following applies: primary human HUVEC with PBMC; actives raise or lower the signal. Put shortly: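 LPS-activated HUVEC/PBMC co-culture; cmpd dosed, 24 h; PGE2 by ELISA; bidirectional fit vs DMSO; SRB (0.1%, TCA-fixed, 560 nm) in parallel plates for overt cytotox.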

Read-out in experiment [4]: Macrophage colony-stimulating factor (MCSF), CSF1 (gene 1435)
Briefly: BSK_LPS_MCSF: BioMAP Diversity Plus: LPS Assay for Macrophage colony-stimulating factor (MCSF) Biomarker Activity (AID 2283083). The settings on record: primary human HUVEC with PBMC; actives raise or lower the signal. An outline of the steps: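 ELISA readout of M-CSF after 24 h compound exposure in a human endothelial/PBMC co-culture. Activity, in either direction, is fitted relative to DMSO vehicle.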

Read-out in experiment [5]: Tissue Factor, F3 (gene 2152)
Briefly: BSK_LPS_TissueFactor: BioMAP Diversity Plus: LPS Assay for Tissue Factor Biomarker Activity (AID 2283084). The following applies: primary human HUVEC with PBMC; actives raise or lower the signal. An outline of the steps: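 ELISA signal for cell-surface Tissue Factor (CD142) was read 24 h after compound dosing of an LPS-stimulated human endothelial–PBMC primary co-culture. Gain or loss of signal was scored relative to DMSO.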

Read-out in experiment [6]: Tumor necrosis factor (Homo sapiens) (UniProt P01375)
Nature of the experiment: BSK_LPS_TNFa: BioMAP Diversity Plus: LPS Assay for Tumour Necrosis Factor alpha (TNFa) Biomarker Activity (AID 2283085). The settings on record: primary human HUVEC with PBMC; actives raise or lower the signal. Put shortly: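 Read-out is ELISA of TNFa in primary human endothelial cell–PBMC co-cultures at 24 h after compound. Activity in either direction was fitted against DMSO.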

Read-out in experiment [7]: Vascular cell adhesion molecule 1 (VCAM1), VCAM1 (gene 7412)
Nature of the experiment: BSK_LPS_VCAM1: BioMAP Diversity Plus: LPS Assay for Vascular cell adhesion molecule 1 (VCAM1) Biomarker Activity (AID 2283086). The settings on record: primary human HUVEC with PBMC; actives raise or lower the signal. Put shortly: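 HUVEC + PBMC co-culture, LPS system; compound 24 h; VCAM-1 by ELISA; bidirectional fit vs DMSO control; parallel SRB (0.1%, TCA-fixed, 560 nm) for cytotoxicity.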

Read-out in another experiment: CD38, CD38 (gene 952)
Nature of the experiment: BSK_SAg_CD38: BioMAP Diversity Plus: SAg Assay for CD38 Biomarker Activity (AID 2283087). The settings on record: primary human HUVEC with PBMC; actives raise or lower the signal. Put shortly: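 Human HUVEC plus PBMC co-culture stimulated with superantigen; CD38 measured by ELISA 24 h after chemical dosing. Fluorescence read-out, bidirectional fit against DMSO; cytotoxicity tracked in parallel by SRB and Alamar Blue.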

Read-out in another experiment: CD40, CD40 (gene 958)
Briefly: BSK_SAg_CD40: BioMAP Diversity Plus: SAg Assay for CD40 Biomarker Activity (AID 2283088). The following applies: primary human HUVEC with PBMC; actives raise or lower the signal. Put shortly: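 Compounds were dosed onto a human primary endothelial–PBMC co-culture, and after 24 h CD40 was quantified by ELISA using a fluorescence signal. Activity in either direction was fitted relative to DMSO.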

Read-out in another experiment: CD69, CD69 (gene 969)
Briefly: BSK_SAg_CD69: BioMAP Diversity Plus: SAg Assay for CD69 Biomarker Activity (AID 2283089).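 On AC50: cell surface CD69 protein quantified by ELISA with fluorescence detection.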 The following applies: primary human HUVEC with PBMC; actives raise or lower the signal. Put shortly: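 Primary human vascular co-culture (umbilical vein endothelium with peripheral blood mononuclear cells) exposed to test chemical for 24 h. CD69 levels quantified by fluorescence ELISA; DMSO served as negative control for bidirectional fitting.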

Read-out in experiment [8]: Monocyte Chemoattractant Protein-1 (MCP1), CCL2 (gene 6347)
Nature of the experiment: BSK_SAg_MCP1: BioMAP Diversity Plus: SAg Assay for Monocyte Chemoattractant Protein-1 (MCP1) Biomarker Activity (AID 2283090). The settings on record: primary human HUVEC with PBMC; actives raise or lower the signal. Put shortly: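 MCP-1 levels in the endothelial–PBMC SAg co-culture were quantified by ELISA at 24 h post-dosing; both increases and decreases versus DMSO scored. Cytotoxicity monitored by SRB total protein in parallel cultures.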

Read-out in experiment [9]: E-selectin (Homo sapiens) (UniProt P16581)
Nature of the experiment: BSK_SAg_Eselectin: BioMAP Diversity Plus: SAg Assay for Eselectin Biomarker Activity (AID 2283091). The following applies: primary human HUVEC with PBMC; actives raise or lower the signal. Put shortly: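 Co-culture: HUVEC + PBMC. Dose compound; 24 h. ELISA for E-selectin. Bidirectional fit vs DMSO.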

Read-out in experiment [10]: Monokine induced gamma interferon (MIG), CXCL9 (gene 4283)
Briefly: BSK_SAg_MIG: BioMAP Diversity Plus: SAg Assay for Monokine induced gamma interferon (MIG) Biomarker Activity (AID 2283092). The settings on record: primary human HUVEC with PBMC; actives raise or lower the signal. An outline of the steps:
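Endothelial cells and PBMC were co-cultured, exposed to test chemicals, and sampled 24 h later. MIG was measured by ELISA, and responses were fitted in both directions relative to DMSO.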

Experiment [11] in a line: BSK_SAg_PBMCCytotoxicity: PBMC Cytotoxicity Assessment in the BioMAP Diversity Plus: SAg Assay (AID 2283093).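 Further: PBMC viability measured as Alamar Blue reduction fluorescence at 546/580 nm; fitted both ways against DMSO so a hit may be loss or gain of signal.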 The following applies: primary human HUVEC with PBMC. Put shortly:
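HUVEC/PBMC co-culture; PBMC exposed to chemical 1 h before SEB and TSST-1 activation (20 ng/mL each), incubated 90 h, then Alamar Blue 6 h, fluorescence 546/580 nm. Bidirectional fit versus DMSO baseline.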

Read-out in experiment [12]: Interleukin-8 (IL8), CXCL8 (gene 3576)
Briefly: BSK_SAg_IL8: BioMAP Diversity Plus: SAg Assay for Interleukin-8 (IL8) Biomarker Activity (AID 2283094). The following applies: primary human HUVEC with PBMC; actives raise or lower the signal. Put shortly: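 ELISA read-out of IL-8 in a primary human vascular co-culture (umbilical vein endothelium plus PBMC), taken 24 h after compound addition. Values derive from bidirectional fits against DMSO negative controls.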

Experiment [13] in a line: BSK_SAg_Proliferation: Cell Proliferation Assessment in the BioMAP Diversity Plus: SAg Assay (AID 2283095).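 Further: relative cell number as total protein by SRB absorbance in sub-confluent culture.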 The settings on record: primary human HUVEC with PBMC. Put shortly:
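Cells (endothelium plus PBMC, human primary) were dosed with chemical, cultured 96 h, fixed in 10% TCA and stained with 0.1% SRB. Absorbance at 560 nm gave relative protein, fitted bidirectionally relative to DMSO.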

A short description of experiment [14]: BSK_SAg_SRB: Viability Assessment in the BioMAP Diversity Plus: SAg Assay (AID 2283096).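 Further: cells read one day after compound addition; hits may be either gain or loss of signal compared with DMSO.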 The settings on record: primary human HUVEC with PBMC. An outline of the steps: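 Human umbilical vein endothelial cells co-cultured with PBMC, read 24 h after compound dosing. Total protein measured by sulforhodamine B staining (0.1% SRB after 10% TCA fixation, absorbance 560 nm); bidirectional fit versus DMSO baseline.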

Experiment [15] deals with human CYP2D6, CYP2D6 (gene 1565) (UniProt P10635). Nature of the experiment: NVS_ADME_hCYP2D6: NovaScreen (NVS) CYP450-related Enzyme Activity (ADME) Assay for human CYP2D6 (AID 2283107; active means hit-call score of the fitted dose curve at least 0.9, where 1 is the maximum). An outline of the steps:
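Insect-cell recombinant enzyme + fluorogenic substrate, cell-free; 1 h incubation; fluorescence intensity readout. Acetonitrile = neg. ctrl/baseline. Single-point 10 uM, duplicate; follow-up concentration series.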

For experiment [16], the target named is Cytochrome P450 3A4 (Homo sapiens) (UniProt P08684). Briefly: NVS_ADME_hCYP3A4: NovaScreen (NVS) CYP450-related Enzyme Activity (ADME) Assay for human CYP3A4 (AID 2283110; active means hit-call score of the fitted dose curve at least 0.9, where 1 is the maximum). Put shortly:
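Cell-free recombinant enzyme expressed in insect cells; fluorescent substrate turnover read after 0.33 h, acetonitrile as negative control. Primary screen in duplicate at 10 uM, actives then tested in concentration series.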

Records with an inconclusive call do not appear. More than one record can exist for a structure, and the calls need not agree. Active and inactive are the calls of the source. How the source made its calls, unless noted: active means hit-call score of the fitted dose curve at least 0.9, where 1 is the maximum; inactive means score below 0.9.

E-selectin (Homo sapiens), sequence (P16581 whole entry, looked up): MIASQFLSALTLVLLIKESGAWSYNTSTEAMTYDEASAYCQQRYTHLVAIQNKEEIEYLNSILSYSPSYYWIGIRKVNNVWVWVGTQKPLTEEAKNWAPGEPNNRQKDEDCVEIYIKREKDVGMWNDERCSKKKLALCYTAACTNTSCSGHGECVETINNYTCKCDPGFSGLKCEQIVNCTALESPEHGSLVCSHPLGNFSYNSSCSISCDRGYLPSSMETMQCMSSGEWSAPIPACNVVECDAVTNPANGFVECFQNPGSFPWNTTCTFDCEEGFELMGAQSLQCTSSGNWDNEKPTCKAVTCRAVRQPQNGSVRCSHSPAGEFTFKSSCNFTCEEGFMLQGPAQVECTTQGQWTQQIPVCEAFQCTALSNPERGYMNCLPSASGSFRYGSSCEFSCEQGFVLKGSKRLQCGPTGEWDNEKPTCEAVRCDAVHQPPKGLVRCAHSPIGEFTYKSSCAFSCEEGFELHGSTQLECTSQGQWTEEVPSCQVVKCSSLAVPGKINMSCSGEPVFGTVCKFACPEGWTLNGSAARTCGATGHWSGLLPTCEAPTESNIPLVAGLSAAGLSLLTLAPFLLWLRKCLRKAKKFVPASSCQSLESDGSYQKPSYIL
Tumor necrosis factor (Homo sapiens), sequence (P01375 whole entry, looked up): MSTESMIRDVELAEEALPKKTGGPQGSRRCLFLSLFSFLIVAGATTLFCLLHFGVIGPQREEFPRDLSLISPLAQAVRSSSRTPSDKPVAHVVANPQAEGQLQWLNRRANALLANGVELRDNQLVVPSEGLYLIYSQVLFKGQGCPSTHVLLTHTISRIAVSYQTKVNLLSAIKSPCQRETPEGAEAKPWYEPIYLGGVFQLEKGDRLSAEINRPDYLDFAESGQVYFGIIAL
human CYP2D6, CYP2D6 (gene 1565), sequence (P10635 whole entry, looked up): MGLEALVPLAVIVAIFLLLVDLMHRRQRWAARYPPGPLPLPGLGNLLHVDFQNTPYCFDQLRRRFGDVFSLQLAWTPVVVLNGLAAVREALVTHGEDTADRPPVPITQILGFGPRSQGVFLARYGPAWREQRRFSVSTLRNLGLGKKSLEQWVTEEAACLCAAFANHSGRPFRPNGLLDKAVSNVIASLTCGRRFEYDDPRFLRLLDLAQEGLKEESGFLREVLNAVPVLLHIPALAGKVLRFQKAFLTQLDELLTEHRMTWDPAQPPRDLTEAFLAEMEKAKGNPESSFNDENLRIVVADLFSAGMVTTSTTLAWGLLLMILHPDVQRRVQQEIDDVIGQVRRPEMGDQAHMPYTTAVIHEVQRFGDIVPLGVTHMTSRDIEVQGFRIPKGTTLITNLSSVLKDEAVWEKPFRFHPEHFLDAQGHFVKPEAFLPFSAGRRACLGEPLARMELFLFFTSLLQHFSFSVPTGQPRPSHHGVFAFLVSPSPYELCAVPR
Cytochrome P450 3A4 (Homo sapiens), sequence (P08684 whole entry, looked up): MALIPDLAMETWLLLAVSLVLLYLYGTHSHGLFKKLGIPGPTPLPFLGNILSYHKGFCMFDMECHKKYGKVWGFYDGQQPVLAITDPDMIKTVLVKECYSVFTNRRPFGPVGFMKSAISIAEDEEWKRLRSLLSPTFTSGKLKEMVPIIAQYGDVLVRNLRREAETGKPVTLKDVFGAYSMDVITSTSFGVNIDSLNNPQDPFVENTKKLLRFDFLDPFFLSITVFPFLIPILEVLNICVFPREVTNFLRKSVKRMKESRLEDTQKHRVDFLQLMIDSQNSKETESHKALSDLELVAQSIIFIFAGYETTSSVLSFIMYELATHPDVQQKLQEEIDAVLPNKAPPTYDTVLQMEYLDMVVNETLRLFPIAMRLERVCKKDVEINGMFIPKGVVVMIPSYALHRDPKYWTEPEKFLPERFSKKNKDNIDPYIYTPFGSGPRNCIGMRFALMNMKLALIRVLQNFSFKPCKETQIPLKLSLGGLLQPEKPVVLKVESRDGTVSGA

For orientation: AC50 means the concentration giving half of the maximal activity seen. For `O=C(O)C(F)(F)C(F)(F)C(F)(F)C(F)(F)F`, the result in experiment [1], in experiment [2], in [3], in experiment [4], in experiment [5] and in experiment [6] was inactive. Also, the outcome in [7] is “inactive”; in the experiment with CD38, CD38 (gene 952) it was “inactive”; with CD40, CD40 (gene 958), “inactive”; with CD69, CD69 (gene 969), “inactive”; in experiment [8], “inactive”; in [9], “inactive”. Besides, the result in experiment [10], in [11], in [12], in [13] and in experiment [14] was inactive. For the same molecule, in experiment [4], the AC50 was 8.3 µM (active).
With `FC(F)(F)C(F)(F)CNCC(F)(F)C(F)(F)F`, the outcome in experiment [1], in experiment [2], in experiment [3], in experiment [4], in experiment [5] and in experiment [6] was inactive. Further, the outcome in experiment [7] is “inactive”; in the experiment with CD38, CD38 (gene 952), “inactive”; with CD40, CD40 (gene 958), “inactive”; with CD69, CD69 (gene 969), “inactive”; in experiment [8], “inactive”; in experiment [9], “inactive”. The outcome in [10], in experiment [11], in experiment [12], in experiment [13] and in [14] was inactive. The concentration at half-maximal activity (AC50) in experiment [4] is 6.78 µM (active).
In the case of `C=CC(F)(F)C(F)(F)C(F)(F)C(F)(F)C(F)(F)C(F)(F)C(F)(F)C(F)(F)C=C`, the outcome in [1], in experiment [2], in [3], in [4], in experiment [5] and in experiment [6] was inactive. Moreover, the outcome in experiment [7] was “inactive”; in the experiment with CD38, CD38 (gene 952) it was “inactive”; in the experiment with CD40, CD40 (gene 958) it was “inactive”; with CD69, CD69 (gene 969), “inactive”; in experiment [8], “inactive”; in [9], “inactive”. The result in experiment [10], in experiment [11], in experiment [12], in experiment [13] and in [14] was inactive.
Regarding `CCCCCCCCC(F)(F)C(F)(F)C(F)(F)C(F)(F)C(F)(F)C(F)(F)F`, the outcome in experiment [1], in experiment [2], in [3], in [4], in experiment [5] and in [6] was inactive. Moreover, the outcome in experiment [7] was “inactive”; in the experiment with CD38, CD38 (gene 952), “inactive”; with CD40, CD40 (gene 958) it was “inactive”; with CD69, CD69 (gene 969), “inactive”; in experiment [8], “inactive”; in experiment [9] it was “inactive”. Further, the result in experiment [10], in [11], in [12], in [13] and in experiment [14] was inactive.
With `FC(F)(F)C(F)(F)C(F)(F)C(F)(F)C(F)(F)C(F)(F)CCS`, the result in [1], in [2], in experiment [3], in experiment [4], in experiment [5] and in experiment [6] was inactive. The outcome in experiment [7] was “inactive”; in the experiment with CD38, CD38 (gene 952), “inactive”; with CD40, CD40 (gene 958), “inactive”; with CD69, CD69 (gene 969), “inactive”; in experiment [8], “inactive”; in [9], “inactive”. Further, the outcome in experiment [10], in experiment [11], in experiment [12], in experiment [13] and in experiment [14] was inactive.
As for `CC(=O)Nc1ccc(N=Nc2cc(C)ccc2O)cc1`, the result in experiment [1], in experiment [2], in [3], in experiment [4], in experiment [5] and in experiment [6] was inactive. The outcome is “inactive” in the experiment with CD40, CD40 (gene 958); “inactive” in experiment [8]; “inactive” in experiment [9]; “inactive” in experiment [10]; “inactive” in experiment [11]; “inactive” in experiment [12]. Besides, the result in experiment [14] was inactive. The AC50 in [7] is 5.06 µM (active); with CD38, CD38 (gene 952), 7.17 µM (active); in the experiment with CD69, CD69 (gene 969), 5.73 µM (active); in [13], 11 µM (active); in [15] it was 2.96 µM (active); in experiment [16], 5 µM (active).
